According to the supplement of paper PMC8773631:
± gives the uncertainty stated by the source.

Each compound was assayed on NCC-MFS5-C1 (assay: cell viability relative to DMSO control; higher = less growth inhibition). Details: 10 µM; treatment time: 3 days.
Description: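 NCC-MFS5-C1 myxofibrosarcoma cells (1x10^4 per well, 384-well) were treated on day 2 with 10 µM of each drug. On day 5, viability was read by CCK-8 absorbance at 450 nm and normalised to the DMSO control (%), n = 2.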
Work on `CC[C@H]1OC(=O)[C@H](C)[C@@H](O[C@H]2C[C@@](C)(OC)[C@@H](O)[C@H](C)O2)[C@H](C)[C@@H](O[C@@H]2O[C@H](C)C[C@H](N(C)C)[C@H]2O)[C@](C)(O)C[C@@H](C)CN(C)[C@H](C)[C@@H](O)[C@]1(C)O` [Azithromycin] yielded a cell viability of 69.4 ± 0.75%. Compound `CN(C)C/C=C/C(=O)Nc1cc2c(Nc3ccc(F)c(Cl)c3)ncnc2cc1O[C@H]1CCOC1` [Afatinib (BIBW2992) Dimaleate] has a cell viability of 15 ± 7%. In the case of `C[C@@]12C[C@@]3(O)O[C@@H](O1)[C@]1(COC(=O)c4ccccc4)[C@H]3C[C@@]12O[C@@H]1O[C@H](CO)[C@@H](O)[C@H](O)[C@H]1O` [Paeoniflorin], the cell viability is reported as 83.6 ± 1.2%. Work on `CN1CCN(CCOc2cc(OC3CCOCC3)c3c(Nc4c(Cl)ccc5c4OCO5)ncnc3c2)CC1` [Saracatinib (AZD0530)] yielded a cell viability of 62.8 ± 3.8%. With `CC(C)(OCc1nn(Cc2ccccc2)c2ccccc12)C(=O)O` [Bindarit] the cell viability was 85.93 ± 0.83%. With `Cn1nnc2c(C(N)=O)ncn2c1=O` [Temozolomide] the cell viability was 99.4 ± 23%. With `CCCCCCNC(=O)n1cc(F)c(=O)[nH]c1=O` [Carmofur] the cell viability was 81.5 ± 1.1%. For `FC(F)(F)c1ccc(/C=C/c2nc(COc3ccc(CCCCn4ccnn4)cc3)co2)cc1` [Mubritinib (TAK 165)], the cell viability was 96 ± 3.5%. `CC(=O)O[C@@]12CO[C@@H]1C[C@H](O)[C@@]1(C)C(=O)[C@H](O)C3=C(C)[C@@H](OC(=O)[C@H](O)[C@@H](NC(=O)OC(C)(C)C)c4ccccc4)C[C@@](O)([C@@H](OC(=O)c4ccccc4)[C@H]21)C3(C)C` [Docetaxel] gave a cell viability of 67 ± 2.2%.
